# Results as given in PubChem BioAssay.
# Calls of active or inactive are those of the source.
# Tests used:
# [1] = target: NADPH oxidase 5 (Homo sapiens) (UniProt Q96PH1); test: compounds shifting NOX5 Amplex Red fluorescence – cell-based, HEK293-NOX5, NOX inhibitor project, primary screen (AID 1161); conditions: HEK293-NOX5, ionomycin, 45 min, higher = more signal
# [2] = compound effects on lung adenocarcinoma cell viability – A549, calcein-AM fluorescence, 48 h, basal, profiling panel (AID 1162); conditions: higher = more signal; further: test concentration not given here
# [3] = compound effects on differentiated 3T3-L1 adipocyte viability – cell-based, 3T3-L1 adipocytes, calcein-AM fluorescence, 48 h, basal, profiling panel (AID 1163); conditions: 3T3-L1 adipocytes viability, higher = more signal; further: test concentration not given here
# [4] = compound effects on hepatocellular carcinoma cell viability – HepG2, calcein-AM fluorescence, 48 h, basal, profiling panel (AID 1164); conditions: higher = more signal; further: test concentration not given here
# [5] = compound effects on multiple myeloma cell viability – MM1S, calcein-AM fluorescence, 48 h, basal, profiling panel (AID 1165); conditions: higher = more signal; further: test concentration not given here
# [6] = calcein-AM signal in unstimulated myeloma cells – cell-based, calcein-AM fluorescence, 48 h, PK04 Diversity Set, profiling panel (AID 1166); conditions: RPMI8226 myeloma viability, higher = more signal;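 further: cells grown under basal conditions without added stimulus; test concentration not given here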
# [7] = JC-1 mitochondrial signal, unstimulated HepG2 cells – cell-based, JC-1 fluorescence, 24 h, 100 nL compound, profiling panel (AID 1167); conditions: HepG2 mitochondrial potential, higher = more signal; further: test concentration not given here
# [8] = JC-1 mitochondrial signal, unstimulated adipocytes – cell-based, JC-1 fluorescence, 3T3-L1 adipocytes, 24 h, 100 nL compound, profiling panel (AID 1168); conditions: JC-1 mitochondrial fluorescence, higher = more signal, called active from +8 up or from −8 down; further: test concentration not given here
# [9] = JC-1 mitochondrial signal, unstimulated myeloma cells – cell-based, JC-1 fluorescence, RPMI8226, 24 h, 100 nL compound, profiling panel (AID 1169); conditions: JC-1 mitochondrial potential fluorescence, higher = more signal; further: test concentration not given here
# [10] = JC-1 mitochondrial signal, unstimulated MM1S myeloma – cell-based, JC-1 fluorescence, 24 h, 100 nL compound, profiling panel (AID 1170); conditions: MM1S mitochondrial potential, higher = more signal; further: test concentration not given here
# [11] = resazurin metabolic signal in A549 cells – cell-based, resazurin fluorescence, 24 h, PK04 Diversity Set, profiling panel (AID 1171); conditions: A549 viability, higher = more signal, called active from +8 up or from −8 down; further: test concentration not given here
# [12] = resazurin metabolic signal in HepG2 cells – cell-based, resazurin fluorescence, 24 h, PK04 Diversity Set, profiling panel (AID 1172); conditions: HepG2 viability, higher = more signal; further: test concentration not given here
# [13] = budding yeast growth changes without added modifier – OD600, strain BY4716, 24 h, basal condition, primary screen (AID 1173); conditions: S. cerevisiae BY4716 growth, OD600, 24 h; higher = more signal, called active from +8 up or from −8 down
# [14] = viability profiling in MM1S myeloma cells – cell-based, resazurin fluorescence, basal, 24 h, PK04 Diversity Set, profiling panel (AID 1174); conditions: higher = more signal, called active from +8 up or from −8 down; further: test concentration not given here
# [15] = target: Dihydroorotate dehydrogenase (quinone), mitochondrial (Plasmodium falciparum (isolate 3D7)) (UniProt Q08210); test: inhibition of P. falciparum DHODH – biochemical, C-terminal His tag, absorbance 600 nm, primary screen (AID 1175); conditions: PfDHODH enzyme, DCIP absorbance 600 nm; higher = more signal, called active from +8 up or from −8 down;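 further: recombinant parasite enzyme with a five histidine tag at its C terminus; test concentration not given here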
# [16] = growth modulation of vineyard yeast isolate – strain RM11-1a, OD600, basal, 24 h, primary screen (AID 1177);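 further: cultures grown under basal conditions with no added stressor; test concentration not given here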; conditions: S. cerevisiae RM11-1a growth, OD600, 24 h; higher = more signal, called active from +8 up or from −8 down
# [17] = growth of efflux-deficient E. coli DRC39 – strain DRC39, OD650, 24 h, E. coli filamentation inducers, primary screen (AID 1178);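 further: growth measured as culture turbidity by optical density at 650 nm; test concentration not given here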; conditions: E. coli DRC39 acrAB, higher = more signal, called active from +8 up or from −8 down
# [18] = growth of efflux-deficient E. coli DRC39 – strain DRC39, OD650, 48 h, E. coli filamentation inducers, primary screen (AID 1179);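 further: screen aims at cell division blockers that make cells filament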; conditions: E. coli DRC39 delta-acrAB growth, higher = more signal, called active from +8 up or from −8 down
# [19] = viability profiling in RPMI8226 myeloma cells – cell-based, resazurin fluorescence, basal, 24 h, PK04 Diversity Set, profiling panel (AID 1180); conditions: higher = more signal;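 further: RPMI8826 multiple myeloma cell line at 5000 cells per well; test concentration not given here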
# [20] = target: E3 ubiquitin-protein ligase XIAP (Homo sapiens) (UniProt P98170); test: small molecules binding XIAP protein – biophysical, small-molecule microarray, fluorescence 635 nm, primary screen (AID 1181); conditions: higher = more signal;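 further: score merges 667 nm emission and signal to noise over triplicate slides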
# Chain of E3 ubiquitin-protein ligase XIAP (Homo sapiens) (P98170 whole entry, looked up): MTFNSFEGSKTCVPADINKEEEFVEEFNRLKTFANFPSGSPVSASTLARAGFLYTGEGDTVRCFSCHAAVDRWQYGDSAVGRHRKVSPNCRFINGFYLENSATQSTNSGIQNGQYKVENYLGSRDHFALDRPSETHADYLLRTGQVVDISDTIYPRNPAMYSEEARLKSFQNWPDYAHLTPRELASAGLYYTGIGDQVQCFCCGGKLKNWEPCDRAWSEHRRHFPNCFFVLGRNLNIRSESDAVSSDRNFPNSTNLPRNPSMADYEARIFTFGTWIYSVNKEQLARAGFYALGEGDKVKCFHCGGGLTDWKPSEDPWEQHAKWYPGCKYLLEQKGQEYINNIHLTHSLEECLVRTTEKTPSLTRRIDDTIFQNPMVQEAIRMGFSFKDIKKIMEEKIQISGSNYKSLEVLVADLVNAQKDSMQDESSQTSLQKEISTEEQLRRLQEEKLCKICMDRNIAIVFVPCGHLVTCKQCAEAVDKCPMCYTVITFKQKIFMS
# Chain of NADPH oxidase 5 (Homo sapiens) (Q96PH1 whole entry, looked up): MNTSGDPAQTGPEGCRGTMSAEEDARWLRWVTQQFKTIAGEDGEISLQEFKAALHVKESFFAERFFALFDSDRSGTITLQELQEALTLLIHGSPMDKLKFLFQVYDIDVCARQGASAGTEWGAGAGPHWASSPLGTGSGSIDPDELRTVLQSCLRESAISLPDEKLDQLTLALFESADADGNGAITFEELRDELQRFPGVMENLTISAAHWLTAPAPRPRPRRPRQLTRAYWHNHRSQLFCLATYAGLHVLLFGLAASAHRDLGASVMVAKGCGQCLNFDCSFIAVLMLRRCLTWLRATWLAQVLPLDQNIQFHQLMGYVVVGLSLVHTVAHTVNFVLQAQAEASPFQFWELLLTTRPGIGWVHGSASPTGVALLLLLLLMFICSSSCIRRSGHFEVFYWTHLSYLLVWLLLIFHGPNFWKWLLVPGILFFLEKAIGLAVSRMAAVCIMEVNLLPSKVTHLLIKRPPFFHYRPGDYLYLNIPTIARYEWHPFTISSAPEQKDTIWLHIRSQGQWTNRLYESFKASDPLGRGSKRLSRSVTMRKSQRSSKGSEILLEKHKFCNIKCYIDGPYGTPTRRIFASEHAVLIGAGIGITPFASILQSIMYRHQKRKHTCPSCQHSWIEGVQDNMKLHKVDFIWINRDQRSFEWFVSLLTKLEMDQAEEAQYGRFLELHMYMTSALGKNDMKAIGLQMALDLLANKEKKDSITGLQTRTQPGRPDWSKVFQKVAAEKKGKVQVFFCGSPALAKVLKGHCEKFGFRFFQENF
# Chain of Dihydroorotate dehydrogenase (quinone), mitochondrial (Plasmodium falciparum (isolate 3D7)) (Q08210 whole entry, looked up): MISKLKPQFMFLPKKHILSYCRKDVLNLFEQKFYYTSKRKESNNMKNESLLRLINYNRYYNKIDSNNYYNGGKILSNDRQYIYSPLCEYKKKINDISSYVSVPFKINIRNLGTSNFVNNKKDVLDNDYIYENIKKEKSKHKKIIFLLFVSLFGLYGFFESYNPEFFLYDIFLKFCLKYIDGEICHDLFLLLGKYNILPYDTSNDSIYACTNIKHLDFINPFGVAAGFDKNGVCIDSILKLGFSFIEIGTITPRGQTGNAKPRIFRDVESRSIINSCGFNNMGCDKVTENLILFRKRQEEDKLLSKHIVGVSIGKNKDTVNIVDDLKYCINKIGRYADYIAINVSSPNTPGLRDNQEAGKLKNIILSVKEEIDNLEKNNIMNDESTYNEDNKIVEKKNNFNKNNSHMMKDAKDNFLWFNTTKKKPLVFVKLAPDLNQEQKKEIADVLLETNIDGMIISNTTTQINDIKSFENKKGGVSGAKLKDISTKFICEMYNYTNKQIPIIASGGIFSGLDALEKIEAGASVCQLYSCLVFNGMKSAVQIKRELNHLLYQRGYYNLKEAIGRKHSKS
SMILES,z-score [1],z-score [2],z-score [3],z-score [4],z-score [5],z-score [6],z-score [7],z-score [8],z-score [9],z-score [10],z-score [11],z-score [12],z-score [13],z-score [14],composite z-score [15],z-score [16],z-score [17],z-score [18],z-score [19],composite z-score [20]
O=C1O[C@H](c2ccccc2)[C@H](c2ccccc2)N2[C@H]1[C@@H](C(=O)Nc1nc3ccccc3s1)[C@]1(C(=O)Nc3ccc(C#CCCO)cc31)[C@H]2c1ccccc1OCCO,2.14,-0.655,1.87,0.383,-1,-0.198,-2.75,1.18 (inactive),-0.8,-1.16,0.411 (inactive),0.253,0.243 (inactive),0.228 (inactive),-0.244 (inactive),1.07 (inactive),0.381 (inactive),0.391 (inactive),-0.914,0.15
CC(C)[C@@H](C(=O)O)n1cc(-c2ccccn2)nn1,-0.24,-0.137,1.05,0.106,-0.0169,0.516,0.422,0.592 (inactive),-0.276,0.414,0.756 (inactive),0.735,-1.37 (inactive),1.11 (inactive),-0.206 (inactive),-0.52 (inactive),1.87 (inactive),1.17 (inactive),0.386,-0.0597
[N-]=[N+]=NCc1ccccc1C[C@]1(C(=O)NCc2ccccc2)N=C(c2ccc(OCCCO)cc2)O[C@H]1c1ccccc1,0.0397,-2.79,0.457,-2.82,-2.07,-2.78,0.671,0.371 (inactive),-0.819,-1.6,0.225 (inactive),0.643,2.86 (inactive),-0.295 (inactive),2.37 (inactive),4.01 (inactive),3.49 (inactive),1.24 (inactive),-0.29,0.191
COCCCNC(=O)[C@@]1(CCS(=O)(=O)c2ccccc2)N=C(c2ccc(OCCCO)cc2)O[C@H]1c1ccccc1CN=[N+]=[N-],-0.497,1,2.66,-0.0301,0.872,-0.532,1.02,0.164 (inactive),-0.866,0.175,0.0658 (inactive),-0.404,-0.938 (inactive),1.21 (inactive),-1.02 (inactive),-1.49 (inactive),1.4 (inactive),0.502 (inactive),0.846,0.0871
C=C1C=C(Br)C2(OCCCO2)[C@H]2OC12 (stereo not given in full),0.705,-1.53,-0.191,0.817,0.174,-0.0566,0.533,-0.696 (inactive),0.305,-0.443,-0.54 (inactive),-0.92,-0.353 (inactive),-2.94 (inactive),-0.99 (inactive),0.307 (inactive),0.846 (inactive),0.781 (inactive),-0.846,0.0009
CC(C)[Si](C#C[Si](C(C)C)(C(C)C)C(C)C)(O[C@H](C)c1cn([C@H](C)c2ccccc2)nn1)C(C)C,0.265,2.27,0.517,0.417,-0.908,1.5,2.71,1.94 (inactive),-0.87,0.265,3.13 (inactive),1.3,-0.0779 (inactive),2.34 (inactive),-0.32 (inactive),-1.88 (inactive),2.06 (inactive),0.944 (inactive),2.41,-0.0559
C=C(COC)C(=O)CC[C@H](OC(=O)c1cccnc1)c1cccc(OCCO)c1,-1.3,0.18,1.13,-1.38,-3.32,-0.941,0.872,0.984 (inactive),-0.169,-0.615,0.633 (inactive),0.282,-0.221 (inactive),0.839 (inactive),-0.236 (inactive),1.61 (inactive),1.09 (inactive),0.757 (inactive),-0.581,0.0792
O=C1c2ccccc2[C@](Cc2ccccc2I)(C(=O)O)[C@H](c2ccc(CO)cc2)N1Cc1ccccc1Cl,2.39,1.32,1,-0.504,-0.089,-1.18,-0.172,0.571 (inactive),-0.565,0.295,0.177 (inactive),0.722,-2.78 (inactive),1.34 (inactive),-0.812 (inactive),-1.29 (inactive),-0.0031 (inactive),-0.11 (inactive),0.601,-0.148
CC(C)N1CC=CC23O[C@@H]4/C=C\CCCOC(=O)C4[C@H]2C(=O)N(CCCO)[C@@H]3C1=O (stereo not given in full),2.19,1.02,0.834,0.152,0.827,0.311,0.795,0.32 (inactive),0.747,0.789,0.817 (inactive),0.129,0.11 (inactive),0.791 (inactive),-0.506 (inactive),1.05 (inactive),1.36 (inactive),1.25 (inactive),1.78,0.0126
C=CCN1C(=O)[C@]2(O[C@H](CCn3cc([C@H](O)c4ccccc4)nn3)[C@@H]([Si](C)(C)c3ccc(OC)cc3)[C@@H]2C)c2cc(N3CCOC3=O)ccc21,-2.66,0.0522,3.08,-0.812,-1.98,-2.86,3.15,2.62 (inactive),-0.906,-0.286,-2.25 (inactive),-1.22,-0.506 (inactive),-0.72 (inactive),-0.175 (inactive),0.58 (inactive),1.84 (inactive),1.06 (inactive),-1.23,-0.0721
CC(C)NC(=O)[C@@H]1c2ccccc2C(=O)N(Cc2cc(F)cc(C(F)(F)F)c2)[C@H]1c1ccc(CO)cc1,0.949,1.48,1.41,0.813,0.404,0.252,1.59,-0.64 (inactive),-0.834,0.621,1.84 (inactive),0.641,-0.518 (inactive),1.39 (inactive),-0.243 (inactive),-0.284 (inactive),1.33 (inactive),0.326 (inactive),1.5,-0.174
CC(C)CCC[C@@H](C)[C@H]1CC[C@@]2(C)C3=C(CC[C@]12C)[C@@]1(C)CC[C@H](OC(=O)CCl)C(C)(C)C1CC3 (stereo not given in full),0.517,1.98,0.155,1.17,0.405,0.895,1.58,-0.207 (inactive),-0.493,1.07,0.96 (inactive),1.16,-0.795 (inactive),0.33 (inactive),0.141 (inactive),-0.249 (inactive),2.93 (inactive),1.59 (inactive),0.444,0.106
O=C1O[C@H](c2ccccc2)[C@H](c2ccccc2)N2[C@H]1[C@@H](C(=O)NC[C@H](O)c1ccccc1)[C@]1(C(=O)Nc3ccc(C#CC4(O)CCCCCC4)cc31)[C@H]2c1ccc(O)cc1,1.58,0.97,1.43,-0.641,-0.804,-1.62,-1.71,-0.947 (inactive),-0.672,-0.566,0.814 (inactive),0.82,-1.55 (inactive),0.557 (inactive),-0.154 (inactive),-0.49 (inactive),0.487 (inactive),0.972 (inactive),0.327,-0.141
CCOC(=O)C[C@H]1[C@H](OC(=O)Cc2ccc3c(c2)OCO3)[C@@H](NC(=O)c2ccc3ccccc3c2)c2cc(OCCCO)ccc2N1C(=O)c1ccc2ccccc2n1,-3.84,3.85,0.898,1.94,-0.144,0.934,2.77,3.13 (inactive),0.319,1.64,1.09 (inactive),1.36,-1.73 (inactive),-0.0816 (inactive),0.623 (inactive),-4.07 (inactive),1.23 (inactive),0.0331 (inactive),-0.375,0.128
[N-]=[N+]=NCc1ccccc1C[C@@]1(C(=O)NCc2ccccc2)N=C(c2ccc(OCCCO)cc2)O[C@@H]1c1ccccc1,0.0832,-2.22,0.904,-1.34,-2.85,-3.02,0.634,0.187 (inactive),-0.876,-0.758,0.507 (inactive),1.72,1.47 (inactive),-0.544 (inactive),-0.112 (inactive),0.971 (inactive),1.61 (inactive),0.407 (inactive),-0.732,-0.0172
CCCCCCC#C[Si](O[C@H](c1ccccc1)c1cn(Cc2ccccc2)nn1)(C(C)C)C(C)C,-1.87,1.68,0.28,-0.316,0.163,0.0412,6.57,2.09 (inactive),0.548,-0.198,4.71 (inactive),2.52,-0.382 (inactive),2.12 (inactive),0.337 (inactive),-0.486 (inactive),2.12 (inactive),1.36 (inactive),2.68,-0.0368
